Some test systems named below: NCI-H23 lung; NCI-H226 lung; NCI-H322M lung; HOP-62 NSCLC; NCI-H460 lung; HOP-92 NSCLC; NCI-H522 lung; A549/ATCC NSCLC; 786-0 renal; COLO 205 colon; DU-145 prostate; K-562 leukemia; MALME-3M melanoma; MDA-MB-231 breast; RXF 393 renal; SF-268 CNS; SF-295 CNS; SF-539 CNS; UACC-257 melanoma; M14 melanoma.
Common to all, as to assay: NCI-60 one-dose screen, 48 h (100 = growth as untreated, 0 = no growth, -100 = all killed)
Common to all, as to conditions: 10 µM unless noted

The panel holds about 83,000 compounds, 20% with a hit somewhere; the sample as a whole holds those more often.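 96-well plates, one dose, 48 hours. Percent growth reported; active if below 10.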 Unmarked numbers belong to inactive results. Active and inactive are the calls of the source.

Regarding `COc1cc(C=C2C(=O)NC(=S)NC2=O)cc(CN2CCCC2)c1O`, the growth in the assay on NCI-H23 lung is 103%; in the assay on NCI-H226 lung it was 103%; in the assay on NCI-H322M lung it was 105%; in the assay on HOP-62 NSCLC it was 103%; in the assay on NCI-H460 lung it was 109%; with HOP-92 NSCLC, 92.8%. Further, the growth in the assay on NCI-H522 lung is 96.4%; in the assay with A549/ATCC NSCLC, 96.6%; in the assay on 786-0 renal, 102%; with COLO 205 colon it was 120%; in the assay on DU-145 prostate, 113%; in the assay with K-562 leukemia, 108%. The growth is 108% with MALME-3M melanoma; 111% in the assay on MDA-MB-231 breast; 103% in the assay on RXF 393 renal; 99.6% in the assay with SF-268 CNS; 104% with SF-295 CNS; 101% in the assay with SF-539 CNS. Moreover, the growth was 98.8% with UACC-257 melanoma and 109% in the assay on M14 melanoma.

For `CN1CC(c2ccc(Br)cc2)C(C(=O)c2ccc(Br)cc2)C12C(=O)Nc1ccccc12` (stereo not given), the growth is 67.7% in the assay with NCI-H23 lung; 73.5% in the assay on NCI-H226 lung; 89.9% in the assay with NCI-H322M lung; 69% with HOP-62 NSCLC; 73.3% in the assay with NCI-H460 lung; 70.2% with HOP-92 NSCLC. Also, the growth is 58.2% in the assay with NCI-H522 lung; 59.2% in the assay with A549/ATCC NSCLC; 79.2% in the assay on 786-0 renal; 76.6% in the assay on COLO 205 colon; 83.5% in the assay on DU-145 prostate; 44.8% in the assay on K-562 leukemia. The growth in the assay with MALME-3M melanoma is 81.7%; in the assay with MDA-MB-231 breast it was 81.7%; with RXF 393 renal it was 69.7%; in the assay on SF-268 CNS it was 69.5%; in the assay with SF-295 CNS, 78.5%; in the assay on SF-539 CNS it was 90.5%. Also, the growth in the assay on UACC-257 melanoma was 85.5%; with M14 melanoma it was 76%.

Take `COC1/C=C/OC2(C)Oc3c(C)c(O)c4c(O)c(c(/C=N/N(c5ccccc5)c5ccccc5)c(O)c4c3C2=O)NC(=O)C(C)=C/C=C/C(C)C(O)C(C)C(O)C(C)C(OC(C)=O)C1C` (stereo not given): the growth in the assay on NCI-H23 lung is 64.3%; with NCI-H226 lung, -47.9% (active); with NCI-H322M lung, 109%; in the assay on HOP-62 NSCLC, 73.1%; in the assay on NCI-H460 lung it was 56.5%; in the assay with HOP-92 NSCLC it was 79%. Moreover, the growth in the assay on NCI-H522 lung was 37.6%; in the assay on A549/ATCC NSCLC it was 57%; with 786-0 renal, 106%; in the assay with COLO 205 colon, 8.26% (active); in the assay on DU-145 prostate, 90.1%; with K-562 leukemia, 72.4%. In addition, the growth was 111% with MALME-3M melanoma; 90.9% in the assay on MDA-MB-231 breast; -53.5% (active) in the assay with RXF 393 renal; 80.7% in the assay with SF-268 CNS; 65.1% in the assay with SF-295 CNS; 89.8% with SF-539 CNS. Also, the figures for the growth in the assay on UACC-257 melanoma and with M14 melanoma were 75.8% and 95.7%, respectively.

`CS(=O)(=O)Nc1cc(-c2ccc3ncnc(Nc4ccc(F)c(Cl)c4)c3c2)ccc1Cl`: the growth in the assay on NCI-H23 lung is 48.9%; in the assay with NCI-H226 lung it was 70.1%; in the assay with NCI-H322M lung, 24.7%; in the assay on HOP-62 NSCLC, 64.7%; in the assay with NCI-H460 lung, 44.7%; with HOP-92 NSCLC it was -6.71% (active). In addition, the growth in the assay on NCI-H522 lung is 19%; in the assay on A549/ATCC NSCLC, 31.6%; in the assay on 786-0 renal, 50.3%; in the assay on COLO 205 colon, 58.7%; with DU-145 prostate, 39.8%; in the assay with K-562 leukemia it was 39.4%. For the same compound, the growth in the assay on MALME-3M melanoma is 53.4%; in the assay on MDA-MB-231 breast, 54.3%; in the assay on RXF 393 renal, 22%; in the assay with SF-268 CNS it was 52.7%; in the assay with SF-295 CNS, 15.6%; in the assay on SF-539 CNS, 52.1%. Further, the values for the growth with UACC-257 melanoma and with M14 melanoma were 59.6% and 46.8%, respectively.

As for `COC(=O)[C@@]12CC=C(C)[C@]3(C[C@H](c4ccoc4)OC3=O)[C@H]1C=C[C@@H](O)[C@@]2(O)C(=O)OC`, the growth in the assay on NCI-H23 lung is 100%; with NCI-H226 lung, 116%; in the assay on NCI-H322M lung, 88.7%; with HOP-62 NSCLC, 91.3%; with NCI-H460 lung, 111%; with HOP-92 NSCLC, 102%. The growth was 66.3% in the assay with NCI-H522 lung; 84.9% with A549/ATCC NSCLC; 97.4% in the assay with 786-0 renal; 110% in the assay with COLO 205 colon; 98.3% in the assay on DU-145 prostate; 94.1% in the assay on K-562 leukemia. In addition, the growth was 104% with MALME-3M melanoma; 110% in the assay on MDA-MB-231 breast; 114% in the assay with RXF 393 renal; 98.1% in the assay on SF-268 CNS; 96.4% in the assay with SF-295 CNS; 98.7% with SF-539 CNS. Besides, the growth in the assay on UACC-257 melanoma is 82.1%; in the assay on M14 melanoma it was 101%.

For the compound `C[C@H](c1nc2ccc(C#N)cc2[nH]1)[C@H]1CC[C@H]2[C@@H]3CCC4=CC(=O)CC[C@]4(C)[C@H]3CC[C@]12C`, the growth is 59.7% in the assay with NCI-H23 lung; 78.4% in the assay on NCI-H226 lung; 94.4% in the assay on NCI-H322M lung; 101% in the assay with HOP-62 NSCLC; 64% in the assay with NCI-H460 lung; -9.25% (active) in the assay on HOP-92 NSCLC. Moreover, the growth in the assay on NCI-H522 lung was 69.8%; in the assay with A549/ATCC NSCLC it was 63.9%; in the assay with 786-0 renal, 67.4%; in the assay on COLO 205 colon, 79.2%; in the assay on DU-145 prostate it was 68.9%; in the assay on K-562 leukemia, 40.8%. Besides, the growth was 85.6% with MALME-3M melanoma; 70.1% in the assay with MDA-MB-231 breast; 64.3% in the assay with RXF 393 renal; 78.5% with SF-268 CNS; 48.7% with SF-295 CNS; 62.9% in the assay on SF-539 CNS. Further, the growth with UACC-257 melanoma was 68.2%; with M14 melanoma it was 70.1%.

As to `CCOC(=O)C/C(=N\Nc1cc(=O)[nH]c2ccc(C)cc12)C(=O)OCC`, the growth is 103% in the assay on NCI-H23 lung; 93.3% in the assay on NCI-H226 lung; 98% in the assay with NCI-H322M lung; 107% in the assay on HOP-62 NSCLC; 104% in the assay with NCI-H460 lung; 79.8% with HOP-92 NSCLC. Besides, the growth in the assay with NCI-H522 lung was 99.4%; in the assay on A549/ATCC NSCLC, 107%; in the assay on 786-0 renal it was 109%; in the assay with COLO 205 colon, 124%; in the assay on DU-145 prostate, 108%; in the assay with K-562 leukemia it was 89.4%. For the same compound, the growth in the assay with MALME-3M melanoma was 98%; in the assay with MDA-MB-231 breast, 96.3%; in the assay on RXF 393 renal it was 108%; in the assay with SF-268 CNS, 99.5%; in the assay on SF-295 CNS, 105%; with SF-539 CNS, 103%. Also, the growth in the assay with UACC-257 melanoma is 105%; in the assay on M14 melanoma, 106%.

The record behind these values is PubChem BioAssay (NCI).
